Growth data for eight compounds are collected here from PubChem BioAssay (NCI).

Test systems include SR leukemia; RPMI-8226 leukemia; OVCAR-8 ovarian; OVCAR-5 ovarian; OVCAR-4 ovarian; SK-OV-3 ovarian; IGROV1 ovarian; OVCAR-3 ovarian; HS 578T breast; NCI/ADR-RES ovarian; T-47D breast; BT-549 breast; MDA-MB-435 melanoma; SW-620 colon; MCF7 breast; HCT-116 colon; HCC-2998 colon; KM12 colon.
What all share (assay): NCI-60 one-dose screen, 48 h (100 = growth as untreated, 0 = no growth, -100 = all killed)
Common to all, as to conditions: 10 µM unless noted

About 83,000 compounds went through this panel and 20% of them were active in at least one assay; those are over-represented in the sample as a whole.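 The endpoint reported here, percent growth, reads 100 for growth as untreated, 0 for no net growth and -100 for all cells dead.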 A number with no mark means an inactive call. Calls of active or inactive are those of the source. Rule for the calls: active = growth percent below 10; inactive = the rest.

On to `COC(=O)CNc1nc(N(C)O)nc(N(C)O)n1`, for which the growth in the assay with SR leukemia was 34.3%; with RPMI-8226 leukemia, 36.4%; in the assay with OVCAR-8 ovarian, 34.3%; with OVCAR-5 ovarian it was 87.7%; with OVCAR-4 ovarian, 29.3%; in the assay with SK-OV-3 ovarian, 50.8%. Further, the growth in the assay with IGROV1 ovarian was 48%; in the assay on OVCAR-3 ovarian, -6.47% (active); in the assay on HS 578T breast, 77.8%; with NCI/ADR-RES ovarian, 21.3%; with T-47D breast, 64.8%; in the assay on BT-549 breast, 66.9%. Besides, the growth was 65.7% in the assay on MDA-MB-435 melanoma; 42.8% in the assay with SW-620 colon; 30.7% with MCF7 breast; 13.8% with HCT-116 colon; 23.4% with HCC-2998 colon; 45.2% in the assay on KM12 colon.

With `COc1cccc(-c2nn(-c3ccccc3)cc2-c2ccnc(NCCNS(=O)(=O)c3ccc(C(F)(F)F)cc3)c2)c1`, the growth in the assay on SR leukemia is -16.1% (active); in the assay on RPMI-8226 leukemia, -4.8% (active); with OVCAR-8 ovarian, 15.7%; in the assay with OVCAR-5 ovarian, 24.9%; in the assay with OVCAR-4 ovarian, 31.2%; in the assay on SK-OV-3 ovarian it was 24.5%. In addition, the growth in the assay with IGROV1 ovarian was 28%; with OVCAR-3 ovarian, 7.03% (active); in the assay with HS 578T breast, 33.9%; in the assay with NCI/ADR-RES ovarian, 16.9%; with T-47D breast, 3.99% (active); in the assay with BT-549 breast, -29.3% (active). The growth is 13.2% with MDA-MB-435 melanoma; 28.4% in the assay on SW-620 colon; 11.1% in the assay with MCF7 breast; 14.7% in the assay on HCT-116 colon; 13.7% in the assay on HCC-2998 colon; 14.7% in the assay with KM12 colon.

As for `O=C(N/N=C/c1ccccc1SSc1ccccc1/C=N/NC(=O)c1ccccc1)c1ccccc1`, the growth was 18.9% in the assay on SR leukemia; 31.1% in the assay on RPMI-8226 leukemia; 24.9% in the assay on OVCAR-8 ovarian; 85.2% in the assay on OVCAR-5 ovarian; 38.5% in the assay with OVCAR-4 ovarian; 43% in the assay on SK-OV-3 ovarian. The growth in the assay with IGROV1 ovarian was 30.6%; in the assay with OVCAR-3 ovarian, 31.1%; in the assay with HS 578T breast it was 75.4%; in the assay with NCI/ADR-RES ovarian, 9.77% (active); in the assay with T-47D breast, 43.6%; in the assay with BT-549 breast, 30.1%. The growth with MDA-MB-435 melanoma was 46.1%; in the assay on SW-620 colon, 41.6%; with MCF7 breast it was 10.1%; with HCT-116 colon, 24.6%; with HCC-2998 colon it was 55.6%; in the assay with KM12 colon, 36.4%.

In the case of `Cn1c(=O)c2c(ncn2CC(=O)Nc2ccc(S(N)(=O)=O)cc2)n(C)c1=O`, the growth in the assay on SR leukemia is 105%; in the assay on RPMI-8226 leukemia, 99.9%; in the assay with OVCAR-8 ovarian, 105%; in the assay with OVCAR-5 ovarian, 105%; with OVCAR-4 ovarian, 108%; with SK-OV-3 ovarian it was 87.8%. In addition, the growth with IGROV1 ovarian is 112%; with OVCAR-3 ovarian, 106%; in the assay with HS 578T breast it was 101%; in the assay on NCI/ADR-RES ovarian, 106%; in the assay on T-47D breast, 93.2%; with BT-549 breast it was 92.8%. The growth was 108% with MDA-MB-435 melanoma; 103% in the assay with SW-620 colon; 98.6% in the assay with MCF7 breast; 92.7% in the assay on HCT-116 colon; 114% in the assay with HCC-2998 colon; 101% in the assay with KM12 colon.

As for `CCOC(=O)C1OC1(c1ccccc1)c1ccccc1` (centres undefined), the growth was 108% with SR leukemia; 95.6% with RPMI-8226 leukemia; 99.6% in the assay on OVCAR-8 ovarian; 99.6% in the assay on OVCAR-5 ovarian; 121% with OVCAR-4 ovarian; 112% in the assay on SK-OV-3 ovarian. Further, the growth is 99.6% in the assay on IGROV1 ovarian; 106% with OVCAR-3 ovarian; 114% in the assay on HS 578T breast; 105% in the assay with NCI/ADR-RES ovarian; 110% with T-47D breast; 110% in the assay on BT-549 breast. In addition, the growth in the assay on MDA-MB-435 melanoma was 104%; in the assay on SW-620 colon, 105%; in the assay on MCF7 breast, 105%; in the assay on HCT-116 colon, 107%; with HCC-2998 colon it was 117%; in the assay with KM12 colon it was 94.3%.

For the compound `O=c1[nH]c2c3ccncc3cc(-c3cccc(Cl)c3)c2c2cnccc12`, the growth in the assay with SR leukemia was 14.3%; with RPMI-8226 leukemia it was 27.1%; in the assay on OVCAR-8 ovarian, 40.2%; in the assay with OVCAR-5 ovarian, 67.9%; in the assay with OVCAR-4 ovarian, -8.25% (active); with SK-OV-3 ovarian it was 51.9%. Besides, the growth with IGROV1 ovarian is 70.9%; with OVCAR-3 ovarian it was -22.8% (active); in the assay with HS 578T breast it was 5.48% (active); with NCI/ADR-RES ovarian it was 50.3%; with T-47D breast it was 60.5%; with BT-549 breast, 22%. The growth in the assay with MDA-MB-435 melanoma is 64.9%; in the assay with SW-620 colon, 58.3%; with MCF7 breast it was 22.7%; in the assay with HCT-116 colon, -31.5% (active); in the assay with HCC-2998 colon, 61.5%; in the assay with KM12 colon, 34.7%.

With `CNC(=O)c1cc(Oc2ccc3nc(NC(=O)Nc4ccc(Cl)cc4)sc3c2)ccn1`, the growth in the assay with SR leukemia was 42.7%; with RPMI-8226 leukemia, 81.7%; with OVCAR-8 ovarian, 57.2%; in the assay with OVCAR-5 ovarian, 92.3%; with OVCAR-4 ovarian it was 13%; in the assay on SK-OV-3 ovarian it was 82%. Further, the growth is 83.6% in the assay on IGROV1 ovarian; 48.8% in the assay with OVCAR-3 ovarian; 30.1% in the assay with HS 578T breast; 83.6% in the assay on NCI/ADR-RES ovarian; 44% in the assay on T-47D breast; 102% in the assay with BT-549 breast. Besides, the growth with MDA-MB-435 melanoma was 64.1%; in the assay with SW-620 colon, 101%; with MCF7 breast, 69.5%; with HCT-116 colon, 47.3%; with HCC-2998 colon, 86.5%; in the assay on KM12 colon, 70%.

Turning to `CC(=O)O[C@H]1CC[C@]2(C)[C@H]3C(=O)C=C4[C@@H]5C[C@](C)(C(=O)N6CCCNCC6)CC[C@]5(C)CC[C@@]4(C)[C@]3(C)CC[C@H]2C1(C)C`, the growth in the assay with SR leukemia was -17.3% (active); in the assay with RPMI-8226 leukemia, -32.3% (active); in the assay on OVCAR-8 ovarian, -24.6% (active); with OVCAR-5 ovarian, 8.24% (active); in the assay with OVCAR-4 ovarian, -5.14% (active); in the assay with SK-OV-3 ovarian, 70.6%. The growth in the assay with IGROV1 ovarian is -80.5% (active); in the assay on OVCAR-3 ovarian, -86.4% (active); with HS 578T breast, 96.2%; in the assay on NCI/ADR-RES ovarian it was -41.6% (active); with T-47D breast it was -49.6% (active); in the assay with BT-549 breast, 86.9%. Besides, the growth in the assay on MDA-MB-435 melanoma was -14.9% (active); in the assay with SW-620 colon it was -88.7% (active); in the assay with MCF7 breast, -88.7% (active); in the assay with HCT-116 colon, -95.3% (active); in the assay with HCC-2998 colon it was 11.2%; with KM12 colon, 13.4%.
